# Assay results published in PubChem BioAssay AID1745848 (National Center for Advancing Translational Sciences (NCATS), 2022).
# Hit rate of the full screen: of about 2,100 compounds, about 940 (45%) were called active. About 48% were inconclusive and are not listed. Calls follow the shape of the dose curve; as a rule, active = well fitted inhibition curve with a large enough effect; inconclusive = small, poorly fitted or top-dose-only effect; inactive = no such curve, though single readings can be large or run the other way. So high a share suggests a set chosen from earlier hits. The list shows a part of the results.
# Assay: Confirmatory qHTS for Inhibitors of ATXN expression; also: nearly all actives have a fitted effect of over 65% in size
# Settings: ATXN2-luciferase reporter cells, luminescence, 24 h; series mostly up to 11.5 µM
# Outline: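 A titration, incubated 24 h with reporter cells expressing ATXN2-luciferase. Luminescence (SteadyGlo) gives ATXN2 expression, multiplexed GF-AFC fluorescence gives viability; normalised to DMSO and medium-only wells.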
# Potency is read from the fitted curve at half-maximal effect.
row,SMILES,Potency
1,O=C(N/N=C/c1cc(Br)ccc1OC(=O)c1ccc(Br)cc1)c1ccncc1,2.82 µM (active)
2,COc1ccc(O)c(/C=N/NC(=O)CCC(=O)Nc2cccc(C)c2)c1,14.1 µM (active)
3,Oc1c(C(Nc2ccccn2)c2cccnc2)cc(Cl)c2cccnc12 (stereo unspecified),12.6 µM (active)
4,CCc1ccccc1OCC(=O)Nc1nc(-c2cccnc2)cs1,14.1 µM (active)
5,COc1cc(/C=N\NC(=O)CC#N)ccc1OC/C=C/c1ccccc1,28.2 µM (active)
6,CN(CC(=O)Nc1ccc(Cl)c(C(F)(F)F)c1)C(=O)c1cccnc1Sc1ccccc1,inactive
7,CC(=O)NC(c1ccco1)c1ccc2cccnc2c1O (stereo unspecified),1.41 µM (active)
8,COc1cccc(CNCCc2c[nH]c3ccccc23)c1OCc1ccc(F)cc1,3.98 µM (active)
9,CCOC(=O)c1ccc(NC(=O)c2nc[nH]c2C(=O)N[C@H](C)c2ccccc2)cc1,inactive
10,CCOC(=O)Cn1cc(C(=O)c2ccco2)c2ccccc21,inactive
11,OC(c1ccccc1)(c1nc(/C=C/c2ccc(C(F)(F)F)cc2)cs1)C(F)(F)F (stereo unspecified),35.5 µM (active)
12,C[C@H]1O[C@@H](O[C@H]2[C@@H](O)C[C@H](O[C@H]3[C@@H](O)C[C@H](O[C@H]4CC[C@@]5(C)[C@H](CC[C@@H]6[C@@H]5C[C@@H](O)[C@]5(C)[C@@H](C7=CC(=O)OC7)CC[C@]65O)C4)O[C@@H]3C)O[C@@H]2C)C[C@H](O)[C@@H]1O,0.282 µM (active)
13,COc1ccc2c(c1)[nH]c1c(=O)n(/N=C/C3C(C)C=C(C)CC3C)c(=O)[nH]c12 (stereo unspecified),14.1 µM (active)
14,Oc1c(C(c2ccccn2)N2CCCCC2)cc(Cl)c2cccnc12 (stereo unspecified),15.8 µM (active)
15,CCn1c(/C=C/c2ccc([N+](=O)[O-])o2)nc2ccccc2c1=O,7.08 µM (active)
16,Cc1ccc(/C=C2\SC(=S)N(CCCC(=O)NC3CCCC3)C2=O)cc1,1.41 µM (active)
17,Cc1cccc(OCCCC(=O)Nc2nc3ccccc3[nH]2)c1,0.891 µM (active)
18,O=C(CSc1nnnn1-c1ccccc1)Nc1nsc(-c2ccccc2)n1,inactive
19,CCCOc1ccc(C(=O)NC(=S)NNC(=O)c2c(-c3ccccc3)noc2C)cc1,inactive

row,SMILES,Potency
1,Cc1cc(C)n(-c2ccc(C(=O)N3CCN(S(=O)(=O)c4cccc(Br)c4)CC3)cc2)n1,inactive
2,CC(=O)NC(c1cc(Cl)c2cccnc2c1O)C(C)C (stereo unspecified),0.794 µM (active)
3,CC[C@H]1CN2CCc3cc(OC)c(OC)cc3[C@@H]2C[C@@H]1C[C@H]1NCCc2cc(OC)c(OC)cc21,0.0447 µM (active)
4,Cc1cc[n+](C(C)C(=O)c2ccc(-c3ccccc3)cc2)cc1 (stereo unspecified),14.1 µM (active)
5,O=C(N/N=C/c1cc(Br)cc(Cl)c1O)c1ccc2c(c1)OCO2,3.98 µM (active)
6,Fc1ccc2[nH]c3c(NCc4ccccc4)ncnc3c2c1,1.12 µM (active)
7,Cc1ccnc(N2C(=O)c3cccc4c([N+](=O)[O-])ccc(c34)C2=O)c1,28.2 µM (active)
8,O=C(N/N=C/c1cc(Br)ccc1O)C(c1ccncc1)N1CCOCC1 (stereo unspecified),14.1 µM (active)
9,CCOC(=O)C(C(C)=O)c1c(Br)c(O)c(O)c2c(C(=O)c3ccc(C)cc3)coc12 (stereo unspecified),5.62 µM (active)
10,Cc1ccc(-c2cc(C(=O)N/N=C/c3ccccc3O)n[nH]2)o1,7.08 µM (active)
11,O=C(N/N=C/c1ccc(O)cc1O)/C(=C/c1ccccc1)CCO,0.794 µM (active)
12,COc1ccc2nc(C)cc(NCc3cccc(C(F)(F)F)c3)c2c1,14.1 µM (active)
13,NC(N)=N/N=C/c1ccc2cccc(OCc3ccccc3)c2n1,10 µM (active)
14,CCCCCC(=O)N/N=C(\C)c1ccccn1,0.501 µM (active)
15,Cc1ccc(NC(=O)CSc2n[nH]c(-c3ccccn3)n2)cc1,2.82 µM (active)
16,COc1ccc(C)cc1Nc1nc(N)c2cc(OC)c(OC)cc2n1,2.82 µM (active)
17,Cc1ccc(C(=O)N2CCN(c3ccc(NC(=S)NC(=O)c4cccs4)cc3)CC2)cc1,inactive
18,OC[C@@H]1CN(Cc2ccc(-c3ccccc3)cc2)C[C@H](n2cnc3c(Nc4ccccc4)ncnc32)O1,15.8 µM (active)
19,CC(C)COc1cccc(C(=O)N(CC(=O)Nc2ccccc2C(F)(F)F)Cc2ccco2)c1,3.16 µM (active)

row,SMILES,Potency
1,Cc1ccc(Cc2cnc(N3C(=N)SC(C)C3=O)s2)cc1 (stereo unspecified),inactive
2,O=C(NN=Cc1ccc(O)cc1O)c1ccccc1NS(=O)(=O)c1cccs1,2.82 µM (active)
3,Cc1cc2c(c(/C=C/C(=O)c3ccccc3)c1)OC1(C=C2)Oc2ccccc2C(=O)N1C (stereo unspecified),25.1 µM (active)
4,COc1ccc(C(=O)NCC(=O)N/N=C/c2ccc([N+](=O)[O-])s2)cc1OC,10 µM (active)
5,O=C1C=CCC(/C=C/c2ccccc2)O1 (stereo unspecified),6.31 µM (active)
6,O=C(c1cnc(N2CCN(c3ccccn3)CC2)c2ccccc12)N1CCN(c2cccc(Cl)c2)CC1,6.31 µM (active)
7,N/C(=C\C(=O)c1cc(Cl)ccc1O)C(Cl)(Cl)Cl,3.16 µM (active)
8,CCOc1ccc(NS(=O)(=O)c2ccc(C(=O)NNC(=O)c3ccccc3O)cc2)cc1,15.8 µM (active)
9,COc1cccc(C2CC(c3c(-c4ccccc4)c4cc(Cl)ccc4[nH]c3=O)=NN2S(C)(=O)=O)c1OC (stereo unspecified),2.82 µM (active)
10,O=[N+]([O-])c1ccc(NC(c2ccccc2)c2ccc3cccnc3c2O)cc1 (stereo unspecified),1.26 µM (active)
11,Cc1cc(C)cc(NC(=O)c2ccc([N+](=O)[O-])o2)c1,2.82 µM (active)
12,Cc1cccc(/C=C/C(=O)c2ccc([N+](=O)[O-])o2)c1,3.16 µM (active)
13,COc1ccccc1-c1cc2nc(-c3ccccc3)cc(N3CCN(C(=O)c4ccoc4)CC3)n2n1,12.6 µM (active)
14,Cc1cc(C(=O)N/N=C/c2cc(Br)ccc2OC(=O)c2ccccc2)n[nH]1,2.51 µM (active)
15,Oc1c(C(Nc2cccc(C(F)(F)F)c2)c2cccnc2)ccc2cccnc12 (stereo unspecified),28.2 µM (active)
16,N=c1n(CCN2CCCCC2)c2ccccc2n1CC(O)c1ccc(Cl)c(Cl)c1 (stereo unspecified),15.8 µM (active)
17,Cc1cc(C)n(CCC(=O)N/N=C/c2ccc(O)cc2O)n1,3.16 µM (active)
18,Cc1ccc(C)c(S(=O)(=O)N2CCN(Cc3ccc(O)c4ncccc34)CC2)c1,3.16 µM (active)
